# Assay outcomes as filed in PubChem BioAssay.
# BAZ2B inh – inhibitors of human BAZ2B bromodomain. AID 504333. 4.4% of 360,000 active. Potency, µM (doses to about 114 µM), inactives show at the highest dose activity change, negative = inhibition, hits mostly inhibitors. AlphaScreen BAZ2B-H3K14Ac peptide displacement; note: % is set by controls: 0 for no effect and ±100 for the full control effect; nearly all actives have a fitted effect of over 60% in size
#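 BAZ2B (50 nM) with biotin-H3(5-23)K14Ac peptide (50 nM) in PBS pH 7.4, 0.01% Tween-20, preformed 30 min, then compound 30 min at room temperature; top concentration 110uM. AlphaScreen streptavidin donor/nickel chelate acceptor beads (10 ug/mL final), 20 min dark, signal read.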
# JMJD2A Tudor inh – blocks the human JMJD2A Tudor domain. O75164. AlphaScreen JMJD2A-Tudor / H3K4me3 peptide binding. Potency, µM (series often up to 114 µM), for inactives: top-dose activity change, negative = inhibition, most hits filed as inhibitors. 4.4% of 390,000 active. AID 504339; note: % is set by controls: 0 for no effect and ±100 for the full control effect; nearly all actives have a fitted effect of over 50% in size
# GLS inhibitor – inhibitors of human glutaminase (GLS) | GLS enzymatic activity, qHTS titration | Potency, µM (doses to about 45.5 µM), inactives show at the highest dose activity change, negative = inhibition, usual class: inhibitors | 0.21% of 410,000 active | AID 624170; note: % is set by controls: 0 for no effect and ±100 for the full control effect
#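 Glutamate formation by hKGA was monitored fluorometrically using coupled glutamate oxidase, HRP and Amplex Red. Substrate was added as 1 mM L-glutamine solution; incubation was 30 min at RT after an initial read.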
# HP1b chromo inh – inhibitors of HP1-beta chromodomain binding to methylated histone tails; AID 540317; 0.56% of 390,000 active; AlphaScreen HP1-beta / biotin-H3K9me3 peptide binding; Potency, µM (doses to about 114 µM), for inactives: top-dose activity change, negative = inhibition, usual class: inhibitors; P83916; note: nearly all actives have a fitted effect of over 70% in size
#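 Compound inhibition of the preformed complex between 50 nM HP1-beta and 50 nM biotinylated H3K9me3 peptide was read by AlphaScreen. Buffer was PBS pH 7.4 with 0.01% Tween-20. Incubations ran 30 min at room temperature, with 10 ug/mL donor/acceptor beads.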
# G9a inh – G9a (human) methyltransferase inhibition | Potency, µM (top dose mostly 102 µM), inactives show at the highest dose activity, negative = inhibition, hits mostly inhibitors | 8.8% of 350,000 active | Q96KQ7 | AID 504332 | G9a H3K9 monomethylation, AlphaScreen, 2 h; note: % is set by controls: 0 for no effect and ±100 for the full control effect; nearly all actives have a fitted effect of over 75% in size
#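 Enzyme 20 nM + cpd, 15 min RT; add b-H3K9 pep 500 nM / SAM 20 uM; 2 h RT; anti-H3K9me1 Ab 0.5 ug/mL + SA donor / anti-rabbit acceptor beads 20 ug/mL each, 10 min; AlphaScreen read.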
# L3MBTL1 block – blocks human L3MBTL1 | 0.66% of 230,000 active | AlphaScreen L3MBTL1–H3K9me1 peptide binding | Potency, µM (doses to about 57.1 µM), for inactives: at the highest dose activity, negative = inhibition, most hits filed as inhibitors; note: % is set by controls: 0 for no effect and ±100 for the full control effect; nearly all actives have a fitted effect of over 60% in size
#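 First, the protein-peptide complex forms for 30 min at room temperature (L3MBTL1 50 nM, biotinylated H3K9me1 peptide 75 nM). Next, compounds are pin-transferred and incubated 30 min. Finally, AlphaScreen beads are added and read after 30 min.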
# An asterisk follows results filed as active; ? = inconclusive; nt = not tested or not shown; [ ] = dose if it differs, or a comment. An excerpt weighted towards active compounds, which were near 10% of everything screened. Calls come from the whole dose curve; as a rule, active = well fitted curve in the direction sought with a large enough effect; inconclusive = small, poorly fitted or top-dose-only effect, or another doubt; inactive = no such curve, though single readings can be large; an effect the other way counts as inactive or inconclusive. Potency is the fitted concentration of half-maximal effect.
SMILES,BAZ2B inh,JMJD2A Tudor inh,GLS inhibitor,HP1b chromo inh,G9a inh,L3MBTL1 block
COc1ccc(C(=O)Nc2ccccc2N2CCCC2)cc1,?,-23%,18%,20%,-7%[2.33 µM],nt
CCOc1cccc(C2/C(=C(/O)c3ccc4c(c3)CC(C)O4)C(=O)C(=O)N2CCCn2ccnc2)c1 (stereo not given),?,-28%,0%,53%,?,nt
COc1ccc(N2CCN(CC(O)COC(c3ccc(F)cc3)c3ccc(F)cc3)CC2)cc1 (stereo not given),20µM*,3.5µM*,26%,?,5.6µM*,nt
O=C(Nc1cc2c3c(c1)C1CCCC1CN3CC1CCCC21)c1ccccc1 (stereo not given),28µM*,?,?,?,8.9µM*,-4%
Cc1cc(C)cc(S(=O)(=O)c2cnc3ccccc3n2)c1,20%,11µM*,?,?,29%,-14%
Cc1ccc(-n2c(=O)c3cc4c(=O)n(-c5ccc(C)c(C)c5)c(=O)c4c(C(=O)c4ccc(C(=O)O)cc4)c3c2=O)cc1C,10µM*,13µM*,9%,?,nt,nt
CC(C)(C)OC(=O)n1cccc1/C=C1\c2ccccc2C(=O)N1c1ccccc1,nt,63µM*,-5%,-37%,nt,nt
CCOc1cc(/C=C2/C(=N)N3C(=NC2=O)SN=C3S(C)(=O)=O)ccc1OC(=O)c1ccco1,50µM*,?,0%,5%,6%[0.0925 µM],nt
CCOC(=O)N1CCC(=NNc2ccc(S(=O)(=O)N3CCOCC3)cc2[N+](=O)[O-])CC1,-36%,-16%,6%,?,-6%[59 µM],-6%
CCOC(=O)C1CCCN(C(=O)Cc2ccc(Cl)cc2)C1 (stereo not given),2%,15%,1%,27%,2%[59 µM],nt
Cc1ccc(C)c(CN2C(=O)COc3ccc(C(=O)c4ccccc4C(=O)O)cc32)c1,-24%,-17%,-11%,30%,7%,-1%
COCc1nnc(NC(=O)CS(=O)(=O)c2ccc(C)cc2)s1,2%,?,-11%,19%,50µM*,nt
CCOc1cccc2sc(N(CCCN(C)C)C(=O)c3ccc(S(=O)(=O)N(C)CC4CCCO4)cc3)nc12 (stereo not given),-23%,-19%,-22%,9%,-7%,nt
N=C(N)SCCc1cccc(CCSC(=N)N)c1,nt,-7%,3%,23%,3.5µM*,nt
Cc1ccc(Cl)cc1N1C(=O)N(Cc2ccc(C#N)cc2)c2ccccc2S1(=O)=O,-10%,-5%,2%,48%,8%[59 µM],nt
COC(=O)c1ccc(CC(=O)c2c(C)cc(O)cc2O)o1,?,?,22%,13%,45µM*,?
O=C(CN1CCCCC1)N1CCCc2ccccc21,50µM*,2.5µM*,6%,?,?,nt
COc1ccc(CC(=O)NC(=S)Nc2cccc(C)c2)cc1,nt,-4%,-16%,44%,nt,nt
CCC(=O)Nc1ccc(C(=O)NNC(=O)C2CCCCC2)cc1,-2%,-8%,-3%,49%,45µM*,nt
COc1ccc(-c2ocnc2C(=O)N2CCN(C(=O)C(c3ccccc3)c3ccccc3)CC2)cc1,-30%,-20%,-15%,18%,50µM*,nt
COc1ccc(OC)c(NC(=O)CSc2cn(CC(=O)N3CCOCC3)c3ccccc23)c1,-17%,-5%,1%,27%,5%[59 µM],nt
COc1ccc(C(=O)/C=C/c2cn(CC(O)CN(CC(C)C)CC(C)C)c3ccccc23)cc1 (stereo not given),-21%,-21%,-1%,41%,1%[59 µM],nt
O=C(CCCCn1cnc2c(=S)nc[nH]c21)Nc1ccc(C(=O)O)c(O)c1,nt,2.8µM*,-3%,71µM*,nt,nt
COc1ccc(Cl)cc1N=C1NC(=O)CC(C(=O)Nc2ccccc2C(F)(F)F)S1 (stereo not given),-27%,-21%,-6%,10%,?,nt
CCOc1ccc(/C(O)=C2\C(=O)C(=O)N(c3cc(C)on3)C2c2ccccc2OC)cc1 (stereo not given),-36%,-25%,10%,6%,?,23%
CCS(=O)(=O)N1CCC2(CC1)OC(=O)C(C)=C2C(=O)NCc1ccc(OC)c(OC)c1,-3%,-3%,-1%,28%,7%[59 µM],nt
Cc1ccc2c(c1)sc(-c1ccc(N(C)C)cc1)[n+]2C,-36%,-34%,0%,23%,50µM*,nt
O=C(O)c1ccc(/C=N/Nc2cccc(C(F)(F)F)c2)cc1,?,-23%,14µM*,5%,?,-8%
